# Source: PubChem BioAssay (Paczesny and Yang Labs, IUPUI and University of Michigan)
# This is one part of a sample in which hits are shown more often than they occur.
# ST2 inh: IL1RL1 inhibition; Q01638; AlphaLISA ST2-Fc/biotin-IL-33 interaction, 1 h; inhibition, % for hits at 17 µM; 78,000 tested, 2.3% active; AID 1259354; in the data active = inhibition above about 30%
# Target sequence (Q01638 whole entry, looked up): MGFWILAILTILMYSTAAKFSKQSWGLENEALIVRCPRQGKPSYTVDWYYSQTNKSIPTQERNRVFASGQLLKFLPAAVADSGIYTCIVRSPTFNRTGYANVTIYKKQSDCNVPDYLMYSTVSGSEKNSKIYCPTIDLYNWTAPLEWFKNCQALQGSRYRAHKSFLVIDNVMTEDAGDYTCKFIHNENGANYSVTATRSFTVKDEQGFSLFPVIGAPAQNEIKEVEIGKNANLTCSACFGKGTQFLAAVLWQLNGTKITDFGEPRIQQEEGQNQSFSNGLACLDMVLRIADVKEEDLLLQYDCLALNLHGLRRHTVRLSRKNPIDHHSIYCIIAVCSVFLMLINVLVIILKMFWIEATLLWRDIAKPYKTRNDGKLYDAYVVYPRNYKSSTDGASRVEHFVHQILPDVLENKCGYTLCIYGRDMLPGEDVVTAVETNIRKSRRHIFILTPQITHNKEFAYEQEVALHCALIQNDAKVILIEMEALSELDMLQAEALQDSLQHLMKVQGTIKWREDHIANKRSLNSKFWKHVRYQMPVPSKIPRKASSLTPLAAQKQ
# Numbers without * were called inactive; i = inactive; ! = not active in a repeat.
SMILES,ST2 inh
OCc1cc(-c2ccc3ccccc3n2)ccc1F,i
CCc1ocnc1C(=O)NC1CCCc2nc(-c3cccnc3)ncc21 (stereo not drawn),i
CN1c2ccccc2N(C)C1c1ccc(F)cc1,i
O=C1c2ccccc2C(=O)C1c1nc2ccccc2[nH]1,i
O=C(O)/C=C/C(=O)Nc1cccc(I)c1,i
CC(=O)Nc1cccc(NC(=O)CCCC(=O)O)c1,i
O=Cc1ccc(S(=O)(=O)c2ccc(Cl)cc2)cc1,i
c1cnc(N2CCN(C3CCC4(CCNCC4)CC3)CC2)cn1,i
O=[N+]([O-])c1ccc(C2Nc3c(cccc3C(F)(F)F)C3C=CCC32)cc1 (stereo not drawn),i
CN1CCc2c(cc(O)c(O)c2Cl)C(c2cccc(Cl)c2)C1 (stereo not drawn),39%*
CC(=O)NC(=O)c1cc2cc(Br)ccc2oc1=Nc1cccc(C#N)c1,33%*
OCCCn1c(-c2ccc(F)cc2)csc1=Nc1ccc(Cl)cc1,46%*
N=C1SCCN1CC(=O)c1ccc(Br)cc1,48%*!
Cc1cccc(N2CCN(Cc3cc4c(cc3[N+](=O)[O-])OCO4)CC2)c1C,37%*
N#Cc1c(-n2ncnc2-c2ccc3c(c2)OCO3)sc2c1CCCCC2,35%*!
Cc1ccccc1N=C1NC(=O)c2cccc([N+](=O)[O-])c21,i
CCC(=O)Nc1c(C)ccc2nsnc12,i
COc1ccccc1NS(=O)(=O)c1ccc2[nH]c(=O)sc2c1,i
CC(C)(C)n1nc2c(c1NC(=O)c1ccc(S(=O)(=O)N3CCCC3)cc1)CSC2,i
Cc1nn(-c2ccccc2)c(C)c1Cc1n[nH]c(Cc2ccccc2)n1,i
c1nc(NCCN2CCOCC2)c2sc3nc(N4CCOCC4)c4c(c3c2n1)CCCC4,i
CCc1c(C(=O)NC[C@H]2CCCO2)[nH]c2ccccc12,i
CCCCc1ncc(CN2CCc3[nH]cnc3C2c2cccc(O)c2)[nH]1 (stereo not drawn),37%*
O=C1CSC(c2cccc(Cl)c2Cl)N1c1ccc(F)cc1 (stereo not drawn),i
O=C(O)CC(NC(=O)c1ccccc1)c1ccccc1 (stereo not drawn),i
SMILES,ST2 inh
C1CCN=C(Nc2nc3c(s2)CCCC3)CC1,i
COC(=O)c1cc(NS(=O)(=O)c2ccc3c(c2)CC(C)N3C(C)=O)cc(C(=O)OC)c1 (stereo not drawn),i
Cn1c(C(=O)N2CCN(Cc3ccccc3)CC2)cc2c(=O)n3ccccc3nc21,i
O=C1CCc2nc3sc4c(c3c(=O)n2N1)CCCC4,i
COCCN1C(=O)C(=O)C(=C(O)c2ccc(C)cc2)C1c1ccc(F)cc1 (stereo not drawn),i
Cc1cc(CN2CCc3[nH]cnc3C2c2cccn2-c2nccs2)on1 (stereo not drawn),i
O=C1NC(=O)/C(=C\c2ccccc2OCc2ccccc2)S1,i
NNc1nc2ccccc2s1,68%*
CCOc1c(Cl)cc(/C=C2/NC(=O)NC2=O)cc1Cl,i
COc1ccccc1OCCOc1cccc(Cl)c1Cl,i
O=C(Nc1nc2ccc(Cl)cc2s1)c1ccccc1[N+](=O)[O-],i
C[N+](C)(C)CCCCCCCCCC[N+](C)(C)C,i
COc1ccc(C2=NN(S(=O)(=O)c3ccccc3)C(c3ccc(Br)cc3)C2)cc1 (stereo not drawn),i
CC(C)(C)c1nnc(Nc2ccc3c(c2)OCCO3)[nH]c1=O,i
CN(C)CCNC(=O)C1(O)c2ccccc2NC(=O)N1c1ccccc1 (stereo not drawn),i
Clc1cc(Br)ccc1OCCOCCn1ccnc1,i
CC(C)c1[nH]nc2c1C(c1cccc(Cl)c1Cl)C(C#N)=C(N)O2 (stereo not drawn),i
COc1ccccc1-n1c(SCC(=O)NC2CCCCC2)nc2c(c1=O)SCC2,i
O=C1c2ccc(Oc3ccc4c(c3)C(=O)N(c3nccs3)C4=O)cc2C(=O)N1c1nccs1,i
CCc1ccc2c(c1)C1(NN=C(c3ccc(C)cc3)S1)C(=O)N2 (stereo not drawn),45%*
O=C(Nc1cccc(-c2nc3ncccc3o2)c1)c1ccc(OCc2ccccc2)cc1,33%*
Cc1ccc(-c2nc(CSc3nc(C)c(C)c(=O)[nH]3)no2)cc1,i
OCC1(Cc2ccccc2C(F)(F)F)CCN(c2ccc(Cl)cn2)CC1,i
Cc1nc(N(C)C2CCCCC2)ncc1C(C)NC(=O)C1CCOCC1 (stereo not drawn),i
